Only some compounds are listed: those with a hit (about 6.9% of all), similar ones and a draw of the others.
L3MBTL1 block: inhibitors of human L3MBTL1. Q9Y468. AlphaScreen L3MBTL1–H3K9me1 peptide binding. Potency, µM (series often up to 57.1 µM), for the others: top-dose activity, negative = inhibition, hits mostly inhibitors. 0.66% of 230,000 active. AID 485360; note: % is set by controls: 0 for no effect and ±100 for the full control effect; nearly all actives have a fitted effect of over 60% in size
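Displacement of a biotinylated histone H3(1-15) peptide monomethylated at Lys9 (75 nM) from L3MBTL1 (50 nM) was measured by AlphaScreen after a 30 min room-temperature compound incubation; cefsulodin titration served as intraplate control.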
VDR inhibitor: vitamin D3 receptor (human) inhibition | VDR-SRC2-3 peptide fluorescence polarization, 2 h | Potency, µM, inactives show max response, negative = inhibition, hits mostly inhibitors | 0.93% of 400,000 active; note: % is set by controls: 0 for no effect and ±100 for the full control effect
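VDR–SRC2-3 interaction, FP format. Cmpds 23 nl via pintool, brief spin, 2 h ambient incubation.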
PLK1 PBD inh: inhibitors of human PLK1 polo-box domain binding; 2.8% of 360,000 active; Potency, µM, for inactives: max response, negative = inhibition, hits mostly inhibitors; Plk1 PBD binding of FITC phosphopeptide, fluorescence polarization; P53350; note: series mostly up to about 57 µM; % is set by controls: 0 for no effect and ±100 for the full control effect; nearly all actives have a fitted effect of over 65% in size
HP1b chromo inh: blocks HP1-beta chromodomain binding to methylated histone tails; P83916; AlphaScreen HP1-beta / biotin-H3K9me3 peptide binding; Potency, µM (highest dose often 114 µM), inactives show at the top dose activity change, negative = inhibition, actives largely listed as inhibitors; 0.56% of 390,000 active; note: nearly all actives have a fitted effect of over 70% in size
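HP1-beta protein (50 nM final) preincubated 30 min at room temperature with biotinylated H3(1-18)K9me3 peptide (50 nM) in PBS pH 7.4, 0.01% Tween-20, then compound added for 30 min. AlphaScreen streptavidin donor/nickel chelate acceptor beads (10 ug/mL final), 30 min dark, luminescence read.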
JMJD2A Tudor: blocks the human JMJD2A Tudor domain; O75164; AlphaScreen JMJD2A-Tudor / H3K4me3 peptide binding; Potency, µM (series often up to 114 µM), inactives show at the highest dose activity change, negative = inhibition, most hits filed as inhibitors; 4.4% of 390,000 active; note: % is set by controls: 0 for no effect and ±100 for the full control effect; nearly all actives have a fitted effect of over 50% in size
BAZ2B block: inhibitors of human BAZ2B bromodomain | Potency, µM (highest dose often 114 µM), inactives show top-dose activity change, negative = inhibition, most hits filed as inhibitors | AID 504333 | AlphaScreen BAZ2B-H3K14Ac peptide displacement | 4.4% of 360,000 active | Q9UIF8; note: % is set by controls: 0 for no effect and ±100 for the full control effect; nearly all actives have a fitted effect of over 60% in size
Target sequence (Q9UIF8 whole entry, looked up): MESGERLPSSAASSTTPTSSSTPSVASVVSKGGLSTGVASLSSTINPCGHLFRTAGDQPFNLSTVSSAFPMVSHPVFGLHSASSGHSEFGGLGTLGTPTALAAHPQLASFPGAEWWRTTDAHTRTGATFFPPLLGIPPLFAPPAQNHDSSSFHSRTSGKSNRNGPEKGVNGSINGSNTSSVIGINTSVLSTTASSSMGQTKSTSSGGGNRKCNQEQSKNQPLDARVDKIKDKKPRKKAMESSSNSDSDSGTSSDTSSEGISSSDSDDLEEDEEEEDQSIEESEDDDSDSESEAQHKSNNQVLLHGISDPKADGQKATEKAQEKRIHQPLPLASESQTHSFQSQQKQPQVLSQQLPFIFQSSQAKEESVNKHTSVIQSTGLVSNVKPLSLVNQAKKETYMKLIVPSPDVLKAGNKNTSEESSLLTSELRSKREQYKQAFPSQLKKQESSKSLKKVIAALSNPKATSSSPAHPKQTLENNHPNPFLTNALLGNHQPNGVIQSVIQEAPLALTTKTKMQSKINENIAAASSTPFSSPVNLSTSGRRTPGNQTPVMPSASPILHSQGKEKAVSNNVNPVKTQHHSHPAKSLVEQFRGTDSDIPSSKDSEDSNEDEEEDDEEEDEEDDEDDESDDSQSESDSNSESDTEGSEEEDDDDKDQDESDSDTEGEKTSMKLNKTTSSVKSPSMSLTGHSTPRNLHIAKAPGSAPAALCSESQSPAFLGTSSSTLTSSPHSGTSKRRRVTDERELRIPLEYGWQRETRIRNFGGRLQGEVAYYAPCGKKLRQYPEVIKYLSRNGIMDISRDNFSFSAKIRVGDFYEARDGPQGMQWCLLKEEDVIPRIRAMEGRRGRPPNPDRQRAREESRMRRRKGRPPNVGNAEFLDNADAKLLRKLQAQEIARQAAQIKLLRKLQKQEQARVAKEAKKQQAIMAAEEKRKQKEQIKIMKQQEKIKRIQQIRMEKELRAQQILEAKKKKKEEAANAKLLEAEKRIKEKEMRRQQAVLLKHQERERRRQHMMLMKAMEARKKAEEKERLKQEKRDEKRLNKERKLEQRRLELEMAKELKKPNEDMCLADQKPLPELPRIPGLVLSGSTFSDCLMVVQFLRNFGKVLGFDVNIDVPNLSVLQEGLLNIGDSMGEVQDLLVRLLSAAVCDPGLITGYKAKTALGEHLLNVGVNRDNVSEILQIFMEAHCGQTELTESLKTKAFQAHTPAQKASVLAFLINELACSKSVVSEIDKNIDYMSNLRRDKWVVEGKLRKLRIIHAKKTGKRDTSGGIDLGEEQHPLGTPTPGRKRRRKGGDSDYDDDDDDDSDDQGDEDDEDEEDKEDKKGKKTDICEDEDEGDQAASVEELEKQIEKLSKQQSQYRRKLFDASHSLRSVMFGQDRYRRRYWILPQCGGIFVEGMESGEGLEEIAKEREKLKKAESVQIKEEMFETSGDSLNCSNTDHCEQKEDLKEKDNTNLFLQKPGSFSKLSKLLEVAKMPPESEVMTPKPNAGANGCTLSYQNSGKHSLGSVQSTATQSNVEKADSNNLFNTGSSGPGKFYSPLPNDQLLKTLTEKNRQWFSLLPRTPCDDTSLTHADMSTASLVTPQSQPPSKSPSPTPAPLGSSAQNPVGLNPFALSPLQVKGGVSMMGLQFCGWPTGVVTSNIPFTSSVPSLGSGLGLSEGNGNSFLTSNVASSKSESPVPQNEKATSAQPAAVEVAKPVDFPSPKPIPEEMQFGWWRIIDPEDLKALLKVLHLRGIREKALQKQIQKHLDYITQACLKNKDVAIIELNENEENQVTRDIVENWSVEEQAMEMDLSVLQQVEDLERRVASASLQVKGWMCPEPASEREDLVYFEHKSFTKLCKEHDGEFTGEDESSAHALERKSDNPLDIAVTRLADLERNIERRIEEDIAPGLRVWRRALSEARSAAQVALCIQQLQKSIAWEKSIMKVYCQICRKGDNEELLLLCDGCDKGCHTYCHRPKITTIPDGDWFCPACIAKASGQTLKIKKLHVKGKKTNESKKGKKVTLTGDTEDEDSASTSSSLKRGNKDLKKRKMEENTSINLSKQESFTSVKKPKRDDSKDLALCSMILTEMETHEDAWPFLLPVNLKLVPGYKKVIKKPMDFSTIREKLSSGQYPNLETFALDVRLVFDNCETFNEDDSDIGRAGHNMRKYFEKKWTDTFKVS
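BAZ2B (50 nM) with biotin-H3(5-23)K14Ac peptide (50 nM) in PBS pH 7.4, 0.01% Tween-20, preformed 30 min, then compound 30 min at room temperature; top concentration 110uM. AlphaScreen streptavidin donor/nickel chelate acceptor beads (10 ug/mL final), 20 min dark, signal read.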
Numbers without * were called inactive; u = inconclusive; x = no result given; [ ] = remark or other dose. Calls come from the whole dose curve; as a rule, active = well fitted curve in the direction sought with a large enough effect; inconclusive = small, poorly fitted or top-dose-only effect, or another doubt; inactive = no such curve, though single readings can be large; an effect the other way counts as inactive or inconclusive. Potency is the fitted concentration of half-maximal effect.

SMILES	L3MBTL1 block	VDR inhibitor	PLK1 PBD inh	HP1b chromo inh	JMJD2A Tudor	BAZ2B block
Cc1ccnc2nc(C(=O)Nc3nnc(-c4ccc(Cl)cc4)o3)nn12	x	-17.8%	-18.1%	29.4%	17.8µM*	u
COc1ccc(CN2CCC(C(N)=O)CC2)cc1OCc1ccccc1	10.3%	-14.8%	1.2%	u	31.6µM*	u
CCCN1C(=O)C(O)(CC(=O)c2cccc(OC)c2)c2ccccc21 (centres undefined)	x	u	-24.3%	-39.0%	u	56.2µM*
Cc1cccc(N2CCN(Cc3nnc(-c4ccccc4C)o3)CC2C)c1 (centres undefined)	x	0.2%	x	-8.3%	79.4µM*	u
COc1ccc(CCC(C)NC(=O)Cc2ccc(OC)c(OC)c2)c(OC)c1 (centres undefined)	x	u	-8.9%	9.5%	-14.1%	-5.8%
Nc1ccccc1Nc1cc(-c2ccccc2)[nH]n1	-20.5%	11.3%	-5.5%	u	50.1µM*	39.8µM*
CC(=O)n1c2ccccc2c2ccccc21	4.7%	6.2%	-3.5%	61.0%	21.4%	11.7%
CC1=C(C(=O)O)N2C(=O)C(NC(=O)c3ccc(F)cc3)C2SC1 (centres undefined)	8.7%	-18.6%	23.8µM*	21.5%	u	-33.2%
CN1CCN(C(=S)c2cn(CCOc3ccccc3F)c3ccccc23)CC1	-6.6%	-27.8%	u	u	50.1µM*	u
CC1CCN(S(=O)(=O)c2cn(CC(=O)Nc3ccc(F)c(Cl)c3)c(=O)c3ccccc23)CC1	x	-24.8%	x	16.2%	-18.2%	-8.5%
CCCS(=O)(=O)N1CCN(Cc2ccc(OCc3ccccc3)c(OC)c2)CC1	x	-0.4%	-7.5%	u	28.2µM*	x
CCCn1c(SCc2nc(-c3ccccc3C)no2)nnc1-c1ccc(Cl)cc1	x	13.0%	x	58.9%	6.9%	6.8%
COc1ccc(-c2ccc(OC)c([C@H]3[C@@H]4C=CCC[C@@]4(C)C(=O)N3Cc3ccccc3)c2)cc1OC	x	-11.9%	-1.4%	-0.9%	u	u
O=C(/C=C/c1ccccc1)C1=C(O)C(=O)N(CCO)C1c1cccc([N+](=O)[O-])c1 (centres undefined)	-1.3%	-14.6%	-5.5%	24.1%	-6.8%	-24.6%
CCOC(=O)c1[nH]c2ccccc2c1NC(=O)c1ccc(OC(C)C)cc1	x	-3.6%	x	39.6%	-11.6%	2.1%
COCCN(C(=O)COC(=O)CCS(=O)(=O)c1ccccc1)c1c(N)n(Cc2ccccc2)c(=O)[nH]c1=O	-0.3%	7.9%	-10.2%	14.4%	-3.4%	-0.6%
COC(=O)c1n[nH]n(-c2ccccc2)c1=O	x	-7.6%	x	27.2%	7.5%	-13.0%
CCOC(=O)CCCc1sc(N)nc1-c1[nH]c(=O)[nH]c1C	-91.5%	-8.2%	u	u	2.24µM*	6.31µM*
COc1ccc(-c2ccc(N(C)C)cc2)cc1[C@H]1[C@@H]2C=CCC[C@@]2(C)C(=O)N1Cc1ccccc1	x	-28.6%	-3.0%	u	14.1µM*	7.94µM*
COC(=O)C1=C(C(=O)OC)[C@@H]2N(C)c3ccccc3[C@@]23C[C@@H](C(=O)OC)N(C(=O)CC(C)C)C3=N1	x	-23.2%	5.9%	-2.2%	u	u
CCOC(=O)COc1ccc(C2C(C(=O)OC)=C(C)NC3=C2C(=O)c2ccccc23)cc1Cl (centres undefined)	x	-8.9%	x	u	17.8µM*	-31.7%
Cc1ccccc1CN1C(=O)CN(S(C)(=O)=O)CC1(C)C(=O)Nc1ccc2c(c1)OCCO2 (centres undefined)	x	x	-10.1%	x	x	x
COc1cccc([C@@H]2Oc3ccc(OC)cc3C(=O)[C@H]2OC(=O)Nc2ccc(OC(F)F)cc2)c1	x	-3.7%	x	x	x	x
COc1ccccc1CN(C)CC(=O)Nc1ccc(Cl)cc1C(F)(F)F	22.6%	-11.7%	-2.8%	u	3.55µM*	50.1µM*
COc1cc(C2C(C#N)=C(N)Oc3cc(N)ccc32)cc(OC)c1OC (centres undefined)	-13.6%	-2.2%	-2.7%	17.4%	-25.7%	-1.6%
SMILES	L3MBTL1 block	VDR inhibitor	PLK1 PBD inh	HP1b chromo inh	JMJD2A Tudor	BAZ2B block
CC1(C)CC(=O)N(c2cc(Cl)cc(Cl)c2)C(=O)C1	x	-4.1%	-15.5%	65.1%	-1.5%	0.6%
N#CC1(NC(=O)COc2ccccc2[N+](=O)[O-])CCCCC1	-0.9%	11.8%	-26.6%	u	20µM*	5.4%
Cc1nccn1CCOc1ccc(Cl)cc1	-5.7%	0.9%	-0.2%	u	4.47µM*	44.7µM*
CCOc1ccccc1C(=O)Nc1cc2c(cc1N1CCOCC1)n(C)c(=O)n2C	x	9.9%	x	-10.5%	-21.6%	u
O=C(Nc1cc2c(cc1C(=O)c1ccccc1Cl)OCCO2)c1ccccc1	x	4.1%	x	7.3%	-24.8%	7.3%
CCCCC#Cc1ccccc1CC(=O)Nc1ccccc1	10.5%	-21.2%	5.3%	47.3%	u	u
COc1cccc(C(=O)NC2CCN(CC(=O)NCc3ccccc3F)CC2)c1	x	9.9%	0.8%	-2.9%	-13.0%	-0.4%
c1ccc(CN2CCOCC2)nc1	x	-16.5%	-6.4%	9.9%	11.2µM*	x
COC(=O)c1cc2oc3ccccc3c2n1Cc1c(F)cccc1Cl	x	-15.7%	x	36.8%	-17.1%	5.8%
Cc1nn(-c2ccccc2)c(N)c1N=Nc1cccnc1	-15.0%	-0.3%	-0.8%	7.5%	u	-35.7%
Cn1c(SCC(=O)NCCc2ccccc2)ncc(C(=O)Nc2ccc(F)cc2)c1=O	1.5%	-8.5%	-2.4%	21.5%	-12.3%	12.6%
Cc1ccc(-n2c(-c3ccncc3)n[nH]c2=S)c(C)c1	0.5%	4.2%	-10.0%	31.9%	17.8µM*	-14.1%
COc1ccc(CNCCCC(=O)Nc2c(Cl)ccc(C)c2Cl)cc1OC	x	-10.1%	0.9%	79.4µM*	0.794µM*	56.2µM*
O=C1CCCC2=C1C(c1cn(-c3ccccc3)nc1-c1cccs1)c1c([nH]c(=O)[nH]c1=O)N2 (centres undefined)	-1.5%	2.3%	23.8µM*	26.0%	-24.6%	-3.4%
CC(C)C[C@H](N)c1nnc(SCc2ccc(Cl)cc2Cl)o1	x	1.3%	x	47.2%	6.3%	-9.7%
CC(C)CCOP(=O)(c1ccc(N(C)C)cc1)C(O)c1ccc(N(C)C)cc1 (centres undefined)	x	5.8%	2.5%	-5.2%	7.08µM*	u
CCCCc1nnc(NC(=O)c2nc3nccc(C)n3n2)s1	-14.4%	-4.6%	-4.9%	25.3%	-5.8%	x
Cc1ccccc1-c1noc(-c2cccnc2N2CCN(c3ccccc3)CC2)n1	x	9.5%	x	52.7%	-2.6%	u
CCC(=O)N1c2ccc(S(=O)(=O)CCC(=O)NCc3ccccc3OC)cc2CC1C (centres undefined)	x	-13.9%	x	8.9%	-15.3%	x
CCN(CC)S(=O)(=O)c1cccc(NC(=O)CNC2CCCCCC2)c1	-5.4%	-3.5%	-2.1%	1.6%	50.1µM*	79.4µM*
NC(=O)c1ccc(-c2nc(-c3ccc4c(c3)OCO4)c(-c3ccccn3)[nH]2)cc1	x	3.6%	x	x	x	x
CC[C@H]1C(c2ccccc2)=NN(c2ccccc2)[C@@H]1CO	x	-15.4%	x	x	x	x
c1ccc2c(c1)CCN(c1nc(CN3CCOCC3)nc3sc4c(c13)CCCC4)C2	-4.1%	-19.4%	-13.9%	u	-33.7%[57.1 µM]	35.5µM*
COc1ccc(OC)c(-n2c(C)ccc2-c2ccc(S(C)(=O)=O)cc2)c1	x	-2.8%	-12.4%	-10.8%	u	44.7µM*

Assay outcomes from PubChem.
